Compound activity as filed in PubChem BioAssay.
Shown are actives, neighbours in structure and some others; about 2.9% of the full set was active somewhere.
mIDH1 inhibitor = qHTS for Inhibitors of mutant isocitrate dehydrogenase 1 (IDH1): qHTS; Isocitrate dehydrogenase [NADP] cytoplasmic (Homo sapiens), O75874; IDH1-R132H enzyme, NADPH consumption, diaphorase/resazurin fluorescence; Potency, µM (titrated, usually from 76.6 µM), usual class: inhibitors; actives 0.093% (n = 390,000); also: nearly all actives have a fitted effect of over 65% in size
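IDH1-R132H (0.5 ug/mL dispensed) in pH 7.5 Tris buffer was preincubated 30 min with compound, then given a substrate mix of 0.016 mM NADPH and 2 mM alpha-KG for 80 min at room temperature; remaining NADPH was read by diaphorase/resazurin fluorescence.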
B2AR arrestin = qHTS assay of beta-arrestin-biased ligands of beta2-adrenergic receptor | Potency, µM (top dose mostly 46.1 µM), actives largely listed as activators | Beta-2 adrenergic receptor (Homo sapiens), P07550 | beta-arrestin recruitment to beta2AR, cell-based reporter | actives 0.02% (n = 330,000); also: nearly all actives have a fitted effect of over 65% in size
D3 antag = qHTS of D3 Dopamine Receptor Antagonist: qHTS; max response, negative = inhibition, %; D(3) dopamine receptor (Homo sapiens), P35462; D3R cells, DiscoveRx beta-arrestin luminescence, antagonist mode; hits give low values; actives 2.5% (n = 360,000); in the data active = max response below about -50%; inconclusive = no clear call, values can overlap the other calls
Target sequence (P35462 whole entry, looked up): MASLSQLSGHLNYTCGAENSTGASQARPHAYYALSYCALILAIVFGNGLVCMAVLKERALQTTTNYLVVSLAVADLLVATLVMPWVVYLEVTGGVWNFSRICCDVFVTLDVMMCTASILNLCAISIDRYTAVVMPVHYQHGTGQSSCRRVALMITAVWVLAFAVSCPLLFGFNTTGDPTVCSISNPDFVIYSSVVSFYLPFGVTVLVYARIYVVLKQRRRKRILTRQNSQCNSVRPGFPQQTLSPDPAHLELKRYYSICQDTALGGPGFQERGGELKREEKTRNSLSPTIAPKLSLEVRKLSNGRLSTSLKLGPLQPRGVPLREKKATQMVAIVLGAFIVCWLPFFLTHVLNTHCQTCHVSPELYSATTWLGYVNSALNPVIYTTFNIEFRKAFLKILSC
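Cells plated overnight at 1500 cells/well, then exposed to library compounds with dopamine controls for 90 minutes at 37 degrees C. DiscoveRx reagent added for 30–60 minutes at room temperature; luminescence read, quantitative HTS format.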
D3 ag = qHTS of D3 Dopamine Receptor Agonist: qHTS | D3R DiscoveRx beta-arrestin cells, luminescence, 90 min | D(3) dopamine receptor (Homo sapiens), P35462 | actives 0.58% (n = 410,000) | max activation, %; in the data active = max activation above about 30%
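Cells at 1500/well, incubated overnight, then treated with pinned compounds (dopamine as control) for 90 min at 37 degrees C. DiscoveRx reagent added for 30 - 60 minutes at room temperature; luminescence read.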
Integrin act MD = qHTS for Activators of Integrin-Mediated Alleviation for Muscular Dystrophy | alpha7betagal myoblasts, beta-gal FDG fluorescence, 48 h | Potency, µM (titrated, usually from 38.3 µM), usual class: activators | actives 0.064% (n = 350,000); also: nearly all actives have a fitted effect of over 60% in size
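alpha7betagal+/- myoblasts (passage 13, 250/well) treated 48 h at 37C with compounds at 1:260 dilution of DMSO stock. Lysed, then beta-galactosidase activity read as FDG fluorescence (ex 480/em 540) after 30 min, with pre-read for autofluorescence.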
Each line names hits and unclear results; the compound was inactive in the other large screens. Unless noted, calls follow the shape of the dose curve; as a rule, active = well fitted curve in the direction sought with a large enough effect; inconclusive = small, poorly fitted or top-dose-only effect, or another doubt; inactive = no such curve, though single readings can be large; an effect the other way counts as inactive or inconclusive.

CC(CCC(C)C(C)(C)C)[C@@H]1CC[C@H]2C3C[C@H](OS(O)(=S)=S)[C@H]4C[C@H](OS(O)(=S)=S)[C@@H](OS(O)(=S)=S)C[C@]4(C)[C@H]3CC[C@]12C (some centres not stated) (tested in a mixture with another compound)	mIDH1 inhibitor inconclusive, D3 antag -83
COc1ccc(-c2nc3scc(CCNS(=O)(=O)c4ccc5c(c4)OCCO5)n3n2)cc1OC	none (no result: B2AR arrestin, D3 antag, Integrin act MD)
O=C(COC(=O)CC1CCCC1)Nc1ccc(Cl)cn1	none
CC(C)c1ccc(S(=O)(=O)c2cnc(=S)[nH]c2N)cc1	D3 antag -59.3
COc1ccc2nc(NC(=O)CN3CCN(C)CC3)sc2c1	D3 antag -59
Cc1ccc(C)c(S(=O)(=O)c2nnn3c2nc(NC(C)C)c2sccc23)c1	mIDH1 inhibitor inconclusive (no result: B2AR arrestin, D3 antag, Integrin act MD)
CC(C)NCC(O)c1ccc2ccccc2c1 (configuration not stated)	none (no result: B2AR arrestin, Integrin act MD)
O=C(NCc1ccccc1)c1ccc2c(c1)N(Cc1ccccc1F)C(=O)c1ccccc1S2=O (configuration not stated)	none (no result: B2AR arrestin, D3 antag, Integrin act MD)
Cc1ccc(C(=O)Nc2ccccc2C(=O)O)cc1S(=O)(=O)Nc1ccc(Br)cc1	D3 ag 34 (no result: B2AR arrestin)
O=C(Cn1nnc(-c2ccccc2)n1)N/N=C/c1cc([N+](=O)[O-])c(Cl)cc1Cl	none
COc1cccc(OCC(O)CN2CCc3ccccc3C2)c1 (configuration not stated)	D3 antag -90.6
CCC(=O)c1ccc(OCC(O)CN2CCCCC2)cc1 (configuration not stated)	D3 antag inconclusive
CC/C=C(\C(=O)N[C@@H]1C(=O)N2C(C(=O)OCOC(=O)C(C)(C)C)=C(COC(N)=O)CS[C@H]12)c1csc(N)n1	none (no result: mIDH1 inhibitor, B2AR arrestin, D3 antag, Integrin act MD)
Nc1cc(=O)nc(SCC(=O)Nc2cccc(Cl)c2)n1CCc1ccccc1	none (no result: B2AR arrestin, D3 antag, Integrin act MD)
CC(=O)N1CC(C)Oc2ccc(S(=O)(=O)NC(CC(=O)O)c3ccc(C)cc3C)cc21 (configuration not stated)	none
CN=c1sc(C(=O)Nc2cccc(Cl)c2)cc(=O)n1C	D3 antag -51
CCS(=O)(=O)N1CCC2(CC1)OC(=O)C(C)=C2C(=O)NCc1ccccc1C	none (no result: B2AR arrestin, D3 antag, Integrin act MD)
CC(=O)Nc1cccc(NC(=O)C(C)N2c3cccc4cccc(c34)S2(=O)=O)c1 (configuration not stated)	none
CCOc1ccc(/C=C(\C#N)c2nc(-c3cc4ccccc4oc3=O)cs2)c(OCC)c1	none (no result: mIDH1 inhibitor, B2AR arrestin, D3 antag, Integrin act MD)
Cc1ccc(-c2cc(C(=O)NCCc3ccccc3)c3c(-c4ccc(C)cc4)[nH]nc3n2)cc1	none (no result: mIDH1 inhibitor, B2AR arrestin, D3 antag, Integrin act MD)
CN(C)S(=O)(=O)c1ccc(C(=O)OCc2nnc(-c3ccccc3)o2)cc1	none
Cc1cc(C)n(-c2nc(NC(C)(C)C)nc(NC(C)(C)C)n2)n1	B2AR arrestin inconclusive, D3 antag -62.3
COc1ccc(NC(=O)c2ccc3[nH]c(C)c(C)c3c2)c(OC)c1	D3 antag -52.8
N#C/C(=N\Nc1ccc([N+](=O)[O-])cc1)C(=N)N1CCOCC1	none
CC1=C([N+](=O)[O-])C(c2ccccc2)NC(=O)N1 (configuration not stated)	none
OC1CCCN(C(=S)NCc2ccccc2)C1 (configuration not stated)	D3 antag -73
Cc1cc(C)c(NC(=O)CSc2nc3c([nH]c4ccccc43)c(=O)n2C)c(C)c1	none (no result: B2AR arrestin, D3 antag, Integrin act MD)
CC(C)C(=O)Nc1ccc2c(c1)nc(CCN1CCN(c3ccccn3)CC1)n2C	D3 ag 62
CCNc1nc(NCC)nc(-n2nc(C)cc2C)n1	B2AR arrestin 7.94µM
CCN(CC)CCCNC(=S)N1CCN(c2nc(-c3ccc(F)cc3)cs2)CC1	D3 antag -52
CCc1ccc(NC(=O)CCn2c(=O)c3cccn3c3ccccc32)cc1	D3 antag -54
Cc1ccc(NC(=O)c2oc3ccc(S(=O)(=O)N4CCOCC4)cc3c2C)c(C)c1	none
CN[C@@H]1CCc2[nH]c3ccc(C(N)=O)cc3c2C1	none (no result: mIDH1 inhibitor, B2AR arrestin, D3 antag, Integrin act MD)
CN1CCN(C(=O)c2ccccc2NS(=O)(=O)c2ccc(F)cc2)CC1	D3 antag -63
Cc1ccc(N2C(=O)C(c3c(C)[nH]n(-c4ccccc4)c3=O)(C(F)(F)F)C3=C2CC(C)(C)CC3=O)cc1 (configuration not stated)	D3 antag -74.9
Cc1cc(C)cc(-n2ccn(CC(=O)Nc3cc(C)ccc3C)c(=O)c2=O)c1	none (no result: B2AR arrestin, D3 antag, Integrin act MD)
CCc1c(C(=O)NNC(=S)NC2CCCCC2)csc1C	none
CCCc1cc(=O)oc2cc(C)cc(OCC(=O)NC3CCN(Cc4ccccc4)CC3)c12	none
C=CC[C@@H](CC(=O)N[C@@H](CO)Cc1ccccc1)C(=O)NC[C@@H](OC(=O)[C@@H](CC=C)Cc1ccc(F)cc1)c1ccccc1	none
O=c1c2ccccc2nc(/C=C/c2ccccc2)n1CCc1ccccc1	none
Cc1ccn(CC(=O)N2CCCC(N3CCN(c4ccc(F)cc4)CC3)C2)n1 (configuration not stated)	none
O=C(CCCn1c(=O)[nH]c2ccccc2c1=O)N1CCN(c2ccccc2)CC1	none (no result: B2AR arrestin, D3 antag, Integrin act MD)
O=Cc1s/c(=N\S(=O)(=O)c2ccccc2)n(CCCCl)c1Cl	D3 antag -120
COc1ccc(CNc2nc3ccccc3n2CCN2CCCCC2)cc1	D3 antag -64.5
O=C(CN(Cc1ccccc1)C1=NCCS1)c1ccc(Cl)cc1	D3 antag -64
COc1ccc(-c2nnc(CSc3nc4ccccc4c(=O)n3CC(C)C)o2)cc1OC	D3 ag 33
FCCCOc1ccc(/C=N/OCc2c(Cl)cccc2Cl)cc1	D3 antag -64.7
CC(=O)NCCNC(=O)CCCc1nnc2n(CCC(C)C)c(=O)c3sccc3n12	none (no result: B2AR arrestin, D3 antag, Integrin act MD)
Nc1nonc1OCCOCCOCCOc1nonc1N	D3 antag -59
CCOC(=O)[C@H]1[C@H]2COc3ccc(OC)cc3[C@@H]2N2C(=O)c3cc(OC)c(OC)cc3NC(=O)[C@@]12C	D3 antag -61
Cc1nn(-c2ccccc2)c2nc(=O)n(-c3ccccc3)cc12	D3 antag -65
Cc1cccc(-c2noc(-c3ccc(N4CCN(C)CC4)c([N+](=O)[O-])c3)n2)c1	none (no result: B2AR arrestin, D3 antag, Integrin act MD)
O=C(Nc1ccc(F)cc1)c1cccc(N2CCCS2(=O)=O)c1	none (no result: B2AR arrestin, D3 antag, Integrin act MD)
